Experimental findings from PubChem BioAssay (Tox21) are described below.

SMILES strings stand for the structures. “And” between values parts separate entries of the source, which are not always exact repeats. Equal entries are not always repeated. Inconclusive results are not listed. Values without a mark were called inactive. The source made the active and inactive calls. Calls come from the whole dose curve; as a rule, active = well fitted cell-killing curve with a large enough effect in the repeat runs; inconclusive = weak or mixed curves, or effect the other way; inactive = no such curve, though single readings can be large or run the other way.
% is set by controls: 0 for no effect and ±100 for the full control effect; potency is the fitted concentration of half-maximal effect.

The test in a line: qHTS assay to identify small molecule agonists of the vitamin D receptor (VDR) signaling pathway - cell viability counter screen (AID 743224). Note: nearly all actives have a fitted effect of over 50% in size. The note with it: VDR-bla HEK293T viability, CellTiter-Glo luminescence, 16 h; series mostly up to 62.6 µM; activity change, negative = cytotoxicity: at the top concentration. The source says: U.S. Tox21 Program National Center for Advancing Translational Sciences [NCATS] NIH Chemical Genomics Center [NCGC] U.S. Environmental Protection Agency [EPA] National Institutes of Environmental Health Sciences [NIEHS] National Toxicology Program [NTP] U.S. Food and Drug Administration [FDA] Tox21 Assay Overview: The vitamin D receptor (VDR), a member of nuclear hormone receptor superfamily, plays a critical role in calcium homeostasis and bone metabolism. It is also involved in cell differentiation and growth, and thrombogenicity. […] The cytotoxicity of the Tox21 compound library against the VDR-bla cell line was tested in parallel by measuring the cell viability using CellTiter-Glo assay (Promega, Madison, WI) in the same wells.
Tox21 Assay Protocol Summary: VDR-bla cells were dispensed at 2,000 cells/6 uL/well into black wall/clear-bottom 1536-well plates using a Multidrop Combi (Thermo Fisher Scientific, Waltham, MA) dispenser. After the assay plates were incubated at a 37C and 5% CO2 for 4 h, 23 nL of compounds dissolved in DMSO, positive controls or DMSO only was transferred to the assay plate by a Pintool station (Kalypsys, San Diego, CA). The plates were incubated at 37C and 5% CO2 for 16 h. After 1 uL of LiveBLAzerTM B/G FRET substrate was added using a Bioraptr Flying Reagent Dispenser (FRD) workstation (Beckman Coulter, Indianapolis, IN, USA), the plates were incubated at room temperature for 2 h, and fluorescence intensity was measured by an Envision plate reader (PerkinElmer, Shelton, CT). For cell viability readout that measures cytotoxicity, 3 ul/well of CellTiter-Glo reagent was added into the assay plates using a FRD. After 30 min incubation at room temperature, the luminescence intensity in the plates was measured using a ViewLux (PerkinElmer) plate reader.
On the technique in general: qHTS replaces the single test concentration by a dilution series.
On to `O=C(Cl)OCCOCCOC(=O)Cl`, for which the “activity change, negative = cytotoxicity” value was 12.4%. Still for that read-out and setting: with `C[C@H]1O[C@H](OC2[C@@H](O)[C@@H](O)C(O)[C@H](O)[C@H]2O)[C@@H](N)C[C@@H]1N=C(N)C(=O)O` (stereo not given in full) the figure was 11.6%; with `C=CCOC(=O)C(C)(C)OC(=O)c1cc(-n2c(=O)cc(C(F)(F)F)n(C)c2=O)ccc1Cl`, 6.96%; with `C=CC(=O)NC(C)(C)CC(C)=O`, -17.4%.

In the case of `CCC1(CC)C(=O)NC(=O)NC1=O`, the “activity change, negative = cytotoxicity” value is -11%.

As for `O=C1NC(=O)C(=O)C(=O)N1`, the “activity change, negative = cytotoxicity” value was 19.9% [at 81.1 µM]. As for `CCOC(=O)c1cn2nc(OP(=S)(OCC)OCC)cc2nc1C`, the “activity change, negative = cytotoxicity” value was -7.25%. Turning to `C[C@]12C=CC3=C4CCC(=O)C=C4CC[C@H]3[C@@H]1CC[C@@H]2O`, the “activity change, negative = cytotoxicity” value is -2.95%. Take `C=CCc1ccc(OC(=O)Cc2ccccc2)c(OC)c1`: the “activity change, negative = cytotoxicity” value is 2.99%.

For the compound `C=CC(C)(CCC=C(C)C)OC(=O)c1ccccc1N` (stereo not given), the “activity change, negative = cytotoxicity” value is -3.98% [at 81.1 µM]. On to `CCCN(CCC)c1c([N+](=O)[O-])cc(C(C)C)cc1[N+](=O)[O-]`, for which the Potency entry is “inactive”. On to `C[C@H](N)[C@H](O)c1ccc(O)c(O)c1`, for which the “activity change, negative = cytotoxicity” value is -8.94%. On to `C=C(C)C(=O)OCCCCOC(=O)C(=C)C`, for which the “activity change, negative = cytotoxicity” value is 0.263%. Take `O=CC=O`: the “activity change, negative = cytotoxicity” value is 12.1% [at 81.1 µM]. `COCc1cnc(C2=NC(C)(C(C)C)C(=O)N2)c(C(=O)O)c1` (stereo not given): the “activity change, negative = cytotoxicity” value is 11.3%. Still for that read-out and setting: with `CC(C)(C)OOC(C)(C)CCC(C)(C)OOC(C)(C)C` the figure was 12.4%.

For `COc1cc(C[C@@H](C)N)c(OC)cc1Br`, the “activity change, negative = cytotoxicity” value was -18% [at 81.1 µM]. As to `CCOC(C(=O)OCCN(C)C)(c1ccccc1)c1ccccc1`, the “activity change, negative = cytotoxicity” value was -1.61%. The same measure, in the same setting: with `C=C(Cl)Cl` the figure was 9.73% [at 81.1 µM]; with `O=S(=O)(Cl)Cl`, 0.506%. For `C[C@]12CC[C@H]3[C@@H](CCC4=CC(=O)CC[C@@H]43)[C@@H]1CC[C@@H]2OC(=O)CCc1ccccc1`, the “activity change, negative = cytotoxicity” value is 6.05%. With `CC[N+]1(CCOC(=O)C(O)(c2ccccc2)c2ccccc2)CCCCC1`, the “activity change, negative = cytotoxicity” value was -2.53%. Turning to `CCN(C(C)=O)c1cccc(-c2ccnc3c(C#N)cnn23)c1`, the “activity change, negative = cytotoxicity” value was -8.12%. With `CCCC(C)(COC(N)=O)COC(=O)NC(C)C` (stereo not given), the “activity change, negative = cytotoxicity” value was -8.37%. Take `COC1=CC(=O)O[C@@H](/C=C/c2ccc3c(c2)OCO3)C1`: the “activity change, negative = cytotoxicity” value was -0.301%. The same measure, in the same setting: to `CC(Oc1cccc(Cl)c1)C(=O)O` (stereo not given) belongs -10.6%; to `CC(Cc1ccccc1)NCc1ccccc1Cl` (stereo not given), 0.753%; to `CCCCOC(=O)CCC(=O)OCCCC`, -1.17%. Turning to `CCCC[P+](CC)(CCCC)CCCC` (tested in a mixture with another compound), the “activity change, negative = cytotoxicity” value is 3.52% [at 81.1 µM]. As to `CCC(C)(C)c1ccc(O)c(C(C)(C)CC)c1`, the Potency is 12.2 µM (active) and 11 µM (active). For `O=[N+]([O-])/C=C/c1ccccc1`, the Potency was 49 µM (active). Regarding `Cc1nc2ccccc2c(=O)n1-c1ccccc1Cl`, the “activity change, negative = cytotoxicity” value was 6.66% [at 81.1 µM]. The same measure, in the same setting: to `C#CC(O)(C=CCl)CC` (stereo not given) belongs -2.17%; to `CON(C)C(=O)Nc1ccc(Cl)cc1`, -7.01%; to `CCCN(CCOc1c(Cl)cc(Cl)cc1Cl)C(=O)n1ccnc1`, -1.07%.

With `Nc1cccc2ccccc12`, the Potency result was “inactive”. For `C[CH2][Hg][S]c1ccccc1C(=O)O`, the Potency was 1.23 µM (active) and 2.11 µM (active).

Consider `CCC[N+](CCC)(CCC)CCC`, for which the “activity change, negative = cytotoxicity” value is -11%. The same measure, in the same setting: to `SCc1ccccc1` belongs -10.6% [at 81.1 µM]. Turning to `c1ccc2c(c1)-c1cccc3cccc-2c13`, the Potency entry was “inactive”.
